# Among all 94,000 compounds or so, about 6,200 (6.6%) were called active. A call without a number means that no potency is given here. Inconclusive results (about 31%) are left out. The sample holds actives, similar compounds and a random draw of the others, so the mix is not that of the screen. Calls follow the shape of the dose curve; as a rule, active = well fitted inhibition curve with a large enough effect; inconclusive = small, poorly fitted or top-dose-only effect; inactive = flat fitted curve, though single readings scatter.
# Assay: Cytotoxic Profiling in HEK 293 Cell Line of Diverse Libraries Using Quantitative High-Throughput Screening; also: nearly all actives have a fitted effect of over 60% in size
# Conditions: HEK 293 viability, ATP luminescence (CellTiter-Glo), 48-72 h; series mostly up to 115 µM
# Summary of the method: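 HEK 293 seeded at 250 cells/well receive compound via pintool. After 48 or 72 hr at 37 degree Celsius, 5% CO2 and 95% humidity, CellTiter-Glo is dispensed and luminescence read following 10 min at room temperature.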
# Potency is read from the fitted curve at half-maximal effect.
row,Compound,Potency
1,Cn1ncc2c(C(=O)NCC#N)cc(-c3cccc(C(F)(F)F)c3)nc21,inactive
2,Cc1nc(CC(=O)N[C@@H]2COCC[C@H]2Oc2ccc(C#N)cc2)c(C)s1,inactive
3,Fc1ccccc1-c1n[nH]c2c1CN(Cc1cccc3c1OCO3)CC2,44.7 µM (active)
4,O=C(c1ccccc1)N1CCC2(CC(c3cccnc3)=NO2)C1 (centres undefined),inactive
5,O=C(NC[C@H]1O[C@@H](CO)[C@@H](O)[C@H]1N1CCN(c2ccccc2)CC1)c1ccccc1Cl,inactive
6,COCCNC(=O)C1CCCN(Cc2cccc(-c3cccs3)c2)C1 (centres undefined),inactive
7,Cc1ccc2[nH]c(CCCn3cc(-c4nccn4C)nn3)nc2c1C,inactive
8,COCC(=O)N1CCN(C(=O)c2cccc(-c3ccc(OC)nn3)c2)CC1,inactive
9,Cn1cc(CN2CCOC[C@H]2c2ncc(-c3cccc(F)c3)[nH]2)c2ccccc21,35.5 µM (active)
10,CCCC(NC(C)=O)C(=O)Nc1cccc(NC(=O)Cc2ccccc2)c1 (centres undefined),inactive
11,COc1ccc(NC(=O)N[C@@H]2C=C[C@@H](c3c(C)nn(-c4ccc(C(C)(C)C)cc4)c3C)C2)cc1,31.6 µM (active)
12,CC(C)(CC(=O)O)CC(=O)N[C@H]1CO[C@H]2[C@@H]1OC[C@@H]2n1nnnc1-c1ccccc1,inactive
13,Cc1ccccc1S(=O)(=O)N1CCN(C(=O)N2CC3CC(C2)[C@H]2CCCC(=O)N2C3)CC1 (some centres undefined),inactive
14,Cc1nn(-c2ccc(C(C)C)cc2)c(C)c1[C@@H]1C=C[C@@H](NC(=O)Nc2ccccc2)C1,39.8 µM (active)
15,CCOc1ccccc1CN1CCC2(CCN(Cc3cncs3)CC2)Oc2ccccc21,44.7 µM (active)
16,Cc1nonc1OCCNC1CCC2(CCNCC2)CC1,inactive
17,COc1ccc(-c2nc(C)nc3c2CN([S+](C)(=O)[O-])CC3)cc1,inactive
18,COCC1CN(C2CCC2)CC12CCN(C(=O)CCc1ccccc1)CC2 (centres undefined),31.6 µM (active)
19,O=C(Cc1cc(F)c(F)c(F)c1)N1CCC(Cc2cccc(CO)c2)C1 (centres undefined),inactive
20,CCOCCOC1CCN(C(=O)Nc2cccc(F)c2)CC1,inactive
21,COc1cccc(C(=O)N2CCc3nc(C(C)C)nc(-c4ccc(Cl)cc4)c3C2)c1,89.1 µM (active)
22,COC(=O)C1=C(C)N=C2SC=C(CC(=O)NCc3ccco3)N2C1c1cccc(F)c1 (centres undefined),inactive
23,O=C1CCCCC(CNC(=O)c2ccoc2)N1 (centres undefined),inactive
24,CCN(CC)c1ncccc1CNC(=O)Nc1ccc2c(c1)OCO2,inactive

row,Compound,Potency
1,Cc1ccc(CN[C@@H]2CO[C@H](CNC(=O)N3CCOCC3)[C@H]2O)cc1,inactive
2,Cc1nsc(NC(=O)N2CCC(C(=O)N3CCCC3)CC2)n1,inactive
3,O=C(NCC(=O)N1CCC(c2ccccc2)CC1)c1ccc(-c2cccc(C(F)(F)F)c2)cc1,inactive
4,COc1ccc(Nc2ccnc(N3CCC(C(=O)N4CCN(C(C)=O)CC4)CC3)n2)cc1,inactive
5,O=C(NCc1ccccn1)C1CCN(C(=O)c2ccc(-c3cccs3)cc2)CC1,inactive
6,O=C(NCC1CCCO1)c1noc(-c2ccccc2F)n1 (centres undefined),inactive
7,CC(C)Nc1ncc(C(=O)NC2CCCN(CCc3ccccc3)C2)cn1 (centres undefined),inactive
8,COc1ccccc1C(=O)N1CCC2(CC1)CC(=O)c1ccccc1O2,112 µM (active)
9,COCc1nc2nccc(-c3ccccc3)n2n1,inactive
10,Cc1noc2c(NC3CCCCC3)cc(-c3ccsc3)nc12,89.1 µM (active)
11,Cc1ccc(-n2c(C3CCN(C(=O)c4ccoc4)CC3)n[nH]c2=O)cc1,inactive
12,CCN(Cc1cnn(CC)c1)C(=O)C1CCCCC(=O)N1Cc1cccc(OC)c1 (centres undefined),inactive
13,Cc1ccc(C(=O)N2CCC(c3nn(-c4ccccn4)c(=O)[nH]3)CC2)cc1,inactive
14,CN1CCN(C(=O)c2nc3sccn3c2-c2ccc(F)cc2)CC1,inactive
15,CCCNC(=O)N1CCCC1c1nc(C2CCOCC2)no1 (centres undefined),inactive
16,Cc1onc(-c2cnn(C)c2NCc2ccc(C#N)cc2)c1C(=O)N1CCN(C)CC1,inactive
17,CCn1cc(S(=O)(=O)N2CCc3nn(CC4CC4)c(=O)n3CC2)cn1,inactive
18,O=C(Cc1cccn1-c1ccccc1)N1CCOCC1,inactive
19,COc1ccc(CN2CCN(c3nc4ccccc4o3)CC2CCO)cc1C (centres undefined),35.5 µM (active)
20,N#Cc1ccc(CN2CCC[C@H]2c2nc(-c3ccc(F)cn3)no2)cc1,inactive
21,Cc1ccc(C(=O)N2CCC(C(=O)N3CCC(N4CCOCC4=O)CC3)CC2)cc1,inactive
22,COc1ccccc1-c1ccc(C(=O)O)cc1,inactive
23,COc1ccc(-n2nc(C3CCN(C(=O)c4ccc(Cl)nc4)CC3)[nH]c2=O)cc1,inactive
24,O=C(NC1CCCN(c2ccc3nnc(C4CC4)n3n2)C1)c1ccccn1 (centres undefined),inactive

row,Compound,Potency
1,Cc1ccc(C)c(NC(=O)Cn2nc3n(c2=O)CCCCC3)c1,inactive
2,Cc1ccc(-n2nc(C(=O)N3CC[C@](C)(O)C(C)(C)C3)c(O)cc2=O)cc1,inactive
3,CC(=O)N1CCN(c2cc(-c3noc([C@@H]4CCCN4C4CCC4)n3)ccn2)CC1,inactive
4,CCn1ccc(C(=O)N2CCCN(S(=O)(=O)c3ccccc3)CCC(=O)NCC2)n1,inactive
5,O=C1NC2(CCN(C(=O)c3ccccc3)C2)COc2ccccc21 (centres undefined),100 µM (active)
6,CCC(C)N1CCN(C(=O)CCc2ccc3c(c2)CN(C(=O)NC(C)C)CCO3)CC1 (centres undefined),inactive
7,O=C(C1CCCO1)N1CCC2(CC1)NCCc1c2[nH]c2ccccc12 (centres undefined),inactive
8,O=C(CC1Cc2ccccc2C1)N1CCN(CCO)CC(O)C1 (centres undefined),inactive
9,COc1cccc(NC(=O)c2c(OC)cc(=O)n3c2CCCC3)c1,inactive
10,COc1ccc(-c2nnc3n2CCN([S+](C)(=O)[O-])C3)cc1,inactive
11,O=C(c1cccc(O)c1)N1CCNc2cnc(Nc3cccc(F)c3)nc2C1,100 µM (active)
12,CC(C)(CC(=O)O)CC(=O)N[C@H]1CO[C@H]2[C@@H]1OC[C@@H]2Nc1nccc(-c2ccc3c(c2)OCO3)n1,inactive
13,CC(=O)N1CCN(C(=O)c2cc(-c3cccc(F)c3)nc3c2cnn3C)CC1,inactive
14,COc1ccccc1C(=O)N1CCCN(c2ccc3nnc(C)n3n2)CC1,inactive
15,COC(=O)[C@H](CC1CCCCC1)NC(=O)[C@@H]1CN(C(=O)c2ccc(N(C)C)cc2)CCN1C(C)=O,inactive
16,Fc1ccc(CN2CCOC[C@H]2c2ncc(-c3cccnc3)[nH]2)cc1,inactive
17,O=C(Nc1ccc(F)cc1)C1CCCN(Cc2cccc(-c3ccc(F)cc3F)c2)C1 (centres undefined),35.5 µM (active)
18,C=CCNC(=O)N1CC[C@@H](CC(=O)O)[C@@H](CC2=NCCc3ccc(C)cc32)C1,inactive
19,COCCCn1c(=O)c(C(=O)N2CCN(C(=O)c3ccccc3)CC2)nc2cccnc21,inactive
20,CC(=O)N[C@@H]1CN(Cc2cn[nH]c2-c2ccc(F)cc2)C[C@H]1CO,inactive
21,COc1ccc(CC(=O)N2CCC(C(=O)N3CCC(N4Cc5ccccc5C4=O)CC3)CC2)cc1,inactive
22,C=CCN1CCC2(CCC1=O)CN(Cc1ncc[nH]1)CCN2C (centres undefined),inactive
23,CCOc1ncccc1C(=O)N1CCN(Cc2ccccc2)CC(O)C1 (centres undefined),inactive
24,COCCNC(=O)c1ccc(CC2CCNCC2)cc1,inactive

row,Compound,Potency
1,O=C1CC2(CCN(C(=O)C3CCN(C(=O)Cc4ccccn4)CC3)CC2)Oc2ccccc2N1,inactive
2,CN(C)CC(=O)N1CC[C@H]2COC(=O)N2c2ccccc2C1,inactive
3,COc1ccc2c(c1)CCc1c-2n[nH]c1C(=O)N1CCC(c2noc(COc3ccc(C)cc3)n2)CC1,22.4 µM (active)
4,CC1=C[C@@H](CNS(=O)(=O)c2cccc(C#N)c2)[C@H](C(C)C)C[C@H]1CC(=O)N(C)Cc1cccnc1,39.8 µM (active)
5,Cc1ccc(N2CC(c3noc(-c4cc(Cl)ccc4F)n3)CC2=O)cc1 (centres undefined),inactive
6,CC(=O)N1CCN(C(=O)C2(Cn3cccn3)CC2)CC(O)C1 (centres undefined),inactive
7,CNC(=O)c1cc[nH]c1C1CCCN(C(=O)Cc2c[nH]c3ccccc23)C1 (centres undefined),inactive
8,CCc1noc(-c2cccn3c(CNC(=O)c4cccc(Cl)c4)nnc23)n1,inactive
9,Cc1nc(CC(=O)N2C[C@@H](CN3CCCCCC3)[C@@H](CO)C2)cs1,inactive
10,O=C(NCc1ccc(F)c(F)c1)c1ccc2nnc(-c3cccnc3)n2c1,inactive
11,CC(=O)N1CCc2[nH]cnc2C12CCN(C(=O)c1ccc(C)c(C)c1)CC2,inactive
12,Cc1ccccc1CN1Cc2nc(NCc3ccncc3)ccc2OCC1=O,89.1 µM (active)
13,O=C(C[C@@H]1CCNC[C@@H]1Cc1cc(-c2ccc(F)cc2)on1)NCCN1CCOCC1,inactive
14,O=C(N[C@H]1[C@H](O)[C@H](O)C[C@@H]1c1ccncc1)c1ccccn1,inactive
15,O=C1Nc2ccc(-c3ccccc3)cc2C(=O)N2C[C@H](O)C[C@@H]12,inactive
16,COc1ccc(-c2cc(N3CCCC(NC(=O)c4ccsc4)C3)n[nH]2)cc1 (centres undefined),35.5 µM (active)
17,CNC(=O)c1cc(C)nc2onc(C3CCCN(C(=O)c4ccccn4)C3)c12 (centres undefined),inactive
18,COc1ccc(-c2cccc(C(=O)NC3CC3)c2)nn1,inactive
19,Cc1cc(C[C@@H]2COC[C@@H]2NC(=O)C2CCN(C(=O)N(C)C)CC2)on1,inactive
20,Cc1cc(S(=O)(=O)N2CCCN(C)c3ccccc32)ccc1F,79.4 µM (active)
21,CN(C)C[C@@H]1CN(C)C[C@H]1NC(=O)c1ccnnc1,inactive
22,CCOCC(=O)N1[C@@H]2CC[C@H]1CC(NC(=O)c1ccc(F)cc1)C2 (some centres undefined),inactive
